These compounds were tested against T1, Aspartate--tRNA(Asp/Asn) ligase (Mycobacterium tuberculosis (strain ATCC 25618 / H37Rv)) (UniProt P9WFW3) (assay: Assay for Asp RNA synthetase-1 from Mycobacterium tuberculosis). Settings: 30 µM.
T1 sequence (whole entry): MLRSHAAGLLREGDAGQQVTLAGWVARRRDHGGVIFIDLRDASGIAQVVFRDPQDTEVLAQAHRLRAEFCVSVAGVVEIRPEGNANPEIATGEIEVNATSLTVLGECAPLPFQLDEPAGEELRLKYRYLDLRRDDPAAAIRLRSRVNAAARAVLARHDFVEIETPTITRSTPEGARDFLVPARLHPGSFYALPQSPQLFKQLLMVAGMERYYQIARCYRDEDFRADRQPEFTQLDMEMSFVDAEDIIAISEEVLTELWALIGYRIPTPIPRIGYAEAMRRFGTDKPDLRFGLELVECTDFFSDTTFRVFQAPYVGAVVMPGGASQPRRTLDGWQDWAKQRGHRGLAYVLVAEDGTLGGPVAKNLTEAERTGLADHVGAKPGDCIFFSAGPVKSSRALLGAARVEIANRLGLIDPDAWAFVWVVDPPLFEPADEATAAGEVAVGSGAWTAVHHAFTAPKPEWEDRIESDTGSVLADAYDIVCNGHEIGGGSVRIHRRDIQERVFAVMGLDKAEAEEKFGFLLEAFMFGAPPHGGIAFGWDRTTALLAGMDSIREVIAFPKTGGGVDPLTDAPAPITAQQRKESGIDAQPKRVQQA
Format: functional
Parameters: scale not given: in the data most compounds retested in dose-response had high values

**Q.** With `COCCN1CCN(C(=O)c2ccncc2F)Cc2cccnc21` as the compound, how does the Percent Effect read?
**A.** -0.348%

**Q.** How did the Percent Effect turn out when `O=C(c1n[nH]c2c1CCN(Cc1nccs1)C2)N1CCCC1` was run?
**A.** -0.578%

**Q.** Which Percent Effect does the source give for `COCCN1CCN(Cc2noc(C3CC3)n2)CC1C` (stereo not given) here?
**A.** -6.85%

**Q.** Which Percent Effect does the source give for `COc1cccc(N2CCN(CC(O)c3cc(C)sc3C)CC2)c1` (stereo not given) here?
**A.** 0.432%

**Q.** How did the Percent Effect turn out when `O=C(NCCc1cccs1)[C@H]1CO[C@H]2CCNC[C@H]2C1` was run?
**A.** 2.09%

**Q.** How did the Percent Effect turn out when `Cc1nn(C)c(C)c1C1COCCN1C(=O)c1cnc(N)c(Cl)c1` (stereo not given) was run?
**A.** 0.88%

**Q.** `Cc1nc(C2CCCN(C(=O)c3cc(Cl)c[nH]3)C2)no1` (stereo not given) was tested. Which Percent Effect did it give?
**A.** -3.91%

**Q.** With `O=C(c1cccc(S(=O)(=O)NCCCc2ncc[nH]2)c1)N1CCOCC1` as the compound, how does the Percent Effect read?
**A.** 8.25%

**Q.** For `CCc1ncc2c(n1)CN(Cc1nnc(C)o1)CC2`, which Percent Effect is on record?
**A.** -4.37%

**Q.** `c1cnc(-c2cnc(N3CCSCC3)nc2C2CC2)cn1` was tested. Which Percent Effect did it give?
**A.** 1.07%

**Q.** With `COc1ccc(NC(=O)NCC(O)c2ccc(F)cc2F)c(OC)c1` (stereo not given) as the compound, how does the Percent Effect read?
**A.** 1.18%

**Q.** How did the Percent Effect turn out when `Cc1ccc(C(=O)N2CCn3cc(CN4CCCCC4)nc3C2)o1` was run?
**A.** 8.53%

**Q.** How did the Percent Effect turn out when `CCS(=O)(=O)N1CCC(c2cc3n(n2)[C@@H](C(F)(F)F)C[C@@H](C)N3)CC1` was run?
**A.** 5.23%

**Q.** Which Percent Effect does the source give for `CCn1cnnc1CNC(=O)N1CCOCC1` here?
**A.** -11.7%

**Q.** `Cc1cnc(CNC(=O)NCc2cccnc2N(C)C)s1` was tested. Which Percent Effect did it give?
**A.** -2.25%

**Q.** With `COCCCNC(=O)CN(C)C(=O)c1cc(C)ccc1O` as the compound, how does the Percent Effect read?
**A.** 0.583%

**Q.** For `CCn1cc(NC(=O)C2CCN(Cc3ccccc3C#N)CC2)cn1`, which Percent Effect is on record?
**A.** 1.7%

**Q.** For `N#CC1(C(=O)N2CCN(Cc3ccon3)CC2)CCC1`, which Percent Effect is on record?
**A.** -1.89%

**Q.** How did the Percent Effect turn out when `CN1CC(=O)N(c2cccc(F)c2)CC12CCNC2` (stereo not given) was run?
**A.** -4.35%

**Q.** For `Cc1cc(C)n(CC2CCCN2C(=O)c2ccc(C(N)=O)cn2)n1` (stereo not given), which Percent Effect is on record?
**A.** -3.07%

**Q.** For `CC(NC(=O)NCCCN(C)S(C)(=O)=O)c1cccc(Cl)c1` (stereo not given), which Percent Effect is on record?
**A.** 1.12%

**Q.** Which Percent Effect does the source give for `Cc1nc(NCCc2ccc(Cl)cc2)cc(C(=O)N2CCOCC2)n1` here?
**A.** 12.1%

**Q.** Which Percent Effect does the source give for `Cc1nc(C)c(C(=O)NCCNc2ncccc2C#N)s1` here?
**A.** 0.324%

**Q.** For `CC(C)c1nnc2ccc(N3CCC(C(=O)Nc4nccs4)CC3)nn12`, which Percent Effect is on record?
**A.** -2.93%

**Q.** For `Cn1cc(CC(=O)N2CCC(Nc3cccnn3)CC2)c2ccccc21`, which Percent Effect is on record?
**A.** 2.29%

**Q.** Which Percent Effect does the source give for `CC(C)C(Sc1nnc(C2CC2)n1C1CC1)C(=O)NCc1cccnc1` (stereo not given) here?
**A.** -2.03%

**Q.** `Cc1ccc(S(=O)(=O)NC(=O)c2cccc(OCC(N)=O)c2)s1` was tested. Which Percent Effect did it give?
**A.** 2.86%

**Q.** How did the Percent Effect turn out when `Cc1cc(N2CCN(CC(=O)N(C)C)CC2)nc(-c2ccncc2)n1` was run?
**A.** -3.92%

**Q.** `CC1CN(CC(=O)Nc2nncs2)CCN1Cc1nccn1C` (stereo not given) was tested. Which Percent Effect did it give?
**A.** 4.22%

**Q.** With `CCc1ccc(S(=O)(=O)Nc2cn(C)cc(Br)c2=O)cc1` as the compound, how does the Percent Effect read?
**A.** -3.18%

**Q.** `c1coc(-c2noc(CN3CCC(c4ccn[nH]4)CC3)n2)c1` was tested. Which Percent Effect did it give?
**A.** 0.546%

**Q.** With `CCOc1cc(C)nc(N2CCN(C(=O)c3ccc[nH]3)CC2)n1` as the compound, how does the Percent Effect read?
**A.** -0.0874%

**Q.** Which Percent Effect does the source give for `CC(C)NC(=O)C1CN(C(=O)N2CCCC2)CC12CCOCC2` (stereo not given) here?
**A.** -2.03%

**Q.** `CN1CCN(Cc2ccccc2CNC(=O)c2ccc(Br)cc2)CC1` was tested. Which Percent Effect did it give?
**A.** -0.466%

**Q.** For `Cn1c(CN2CCCC2)nnc1C1CCCN(C(=O)C2CCOCC2)C1` (stereo not given), which Percent Effect is on record?
**A.** 2.71%

**Q.** With `Cc1cccc(C2(NC(=O)CCN3C(=O)CCC3=O)CCCC2)c1` as the compound, how does the Percent Effect read?
**A.** -6.14%

**Q.** How did the Percent Effect turn out when `CN(C(=O)C1CSCN1S(=O)(=O)c1ccc(F)cc1)C1CC1` (stereo not given) was run?
**A.** -0.268%

**Q.** With `CCOc1ccc2[nH]c(=O)c(CN3CCC(O)CC3)cc2c1` as the compound, how does the Percent Effect read?
**A.** -6.3%

**Q.** With `O=C(NCCn1nc2ccccn2c1=O)c1cccc2[nH]ncc12` as the compound, how does the Percent Effect read?
**A.** -0.633%

**Q.** For `CCOc1ccc(N2CCCN=C2NC(=O)c2ccccc2C)cc1`, which Percent Effect is on record?
**A.** 4.31%
